High-throughput results (PubChem)
HT1080NT lethal = kills 2HG-producing HT-1080-NT fibrosarcoma cells. HT-1080-NT fibrosarcoma viability, CellTiter-Glo ATP luminescence, 48 h. Potency, µM (series often up to 46.1 µM), actives largely listed as cytotoxic. hit rate 1.6% among 360,000. AID 686970;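 also: NT is the 2HG producing partner of a matched IDH1 knockdown line; nearly all actives have a fitted effect of over 55% in size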
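HT-1080-NT fibrosarcoma cells (2HG-overproducing), 750 cells/well in RPMI with 5% FBS, dosed after 2 h and incubated 48 h at 37C. CellTiter-Glo luminescence normalized to DMSO and no-cell wells; concentration-response curves fitted and classed.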
DT40 TDP1 no CPT = qHTS for Inhibitors of human tyrosyl-DNA phosphodiesterase 1 (TDP1): qHTS in cells in absence of CPT. hit rate 15% among 420,000. Potency, µM (top dose mostly 46.2 µM), usual class: inhibitors. DT40 Tdp1-/- hTDP1 cells, no CPT, ATP luminescence, 48 h. AID 686978, 2013; also: nearly all actives have a fitted effect of over 55% in size
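Camptothecin absent (DMSO only). Human TDP1-complemented DT40 knockout cells, 400 cells/well, 37 °C for minimum 48 hr; ATP measured via CellTiter-Glo, 30 min dark incubation, luminescence.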
IL-1B inflam inh = inflammasome signaling inhibition, IL-1 beta readout. activity change, % at 57.5 µM. hit rate 4.7% among 360,000. THP-1 LPS/ATP IL-1B secretion, AlphaLISA, 16 h; hits give low values; in the data active = activity change below about -50%; inconclusive = mostly about -30% to -49%
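THP-1 cells pretreated 1 hr with compounds (up to 57.5 uM final), then stimulated with LPS (250 ng/mL final) plus ATP (1.25 mM final); secreted IL-1B measured by AlphaLISA after 16 hr, decreased signal indicating inhibition.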
TDP1 cell CPT = growth inhibition of DT40 Tdp1-/-;hTDP1 cells with camptothecin (screen for TDP1 inhibitors) | chicken DT40 Tdp1-/-;hTDP1 cells + 20 nM CPT, ATP luminescence, 48 h | Potency, µM (top dose mostly 46.2 µM), usual class: inhibitors | hit rate 12% among 420,000 | AID 686979; also: nearly all actives have a fitted effect of over 55% in size
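Chicken DT40 Tdp1-/- cells stably complemented with human TDP1 were seeded at 400 cells/well in medium containing 20 nM camptothecin, exposed to pin-transferred compounds, and grown at 37 °C for at least 48 hr. Viability was read as ATP luminescence.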
HT1080 IDH1KD tx = kills HT-1080 cells with IDH1 knockdown | AID 686971 | HT-1080 IDH1 knockdown viability, ATP luminescence, 48 h | hit rate 2% among 360,000 | Potency, µM (series often up to 46.1 µM), usual class: cytotoxic
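Luminescent ATP read-out (CellTiter-Glo, 10 min at room temperature) after 48 h compound exposure at 37 °C gave viability of IDH1-knockdown HT-1080 cells. Activity was normalised to DMSO and cell-free wells, then fitted as concentration-response curves.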
A number is an active result; – = inactive; ? = inconclusive; · = no result given; [ ] = remark or other dose. In the library only some 19% were active in any assay of this set; here they are far more common. Unless noted, calls follow the shape of the dose curve; as a rule, active = well fitted curve in the direction sought with a large enough effect; inconclusive = small, poorly fitted or top-dose-only effect, or another doubt; inactive = no such curve, though single readings can be large; an effect the other way counts as inactive or inconclusive.

SMILES	HT1080NT lethal	DT40 TDP1 no CPT	IL-1B inflam inh	TDP1 cell CPT	HT1080 IDH1KD tx
CC(O)(CS(=O)(=O)Cc1cccc(C(F)(F)F)c1)C(=O)Nc1cccc(C(F)(F)F)c1 (centres undefined)	?	–	–	–	15.8µM
CCn1c(SCc2c(F)cccc2Cl)nnc1-c1ccco1	–	18µM	?	?	–
COc1cccc(Nc2nc3cc(C)ccc3nc2NS(=O)(=O)c2ccc(Cl)cc2)c1	·	4.11µM	·	5.17µM	·
COc1ccc(N2C(=O)CC(Sc3nc4c(cc3C#N)CCC4)C2=O)cc1 (centres undefined)	?	–	–	–	–
Cc1nc2ccccn2c1C(=O)NC1CCCCC1	–	–	–	–	–
O=C(NCC(c1ccc(F)cc1)N1CCOCC1)c1ccc([N+](=O)[O-])o1 (centres undefined)	?	25.9µM	·	20.6µM	?
CC1CCCN(S(=O)(=O)c2ccc3[nH]c4c(c3c2)CCCC4)C1 (centres undefined)	?	?	–	20.6µM	?
COc1cc(/C=C2\SC(=S)N(NC(=O)c3cccc(O)c3)C2=O)ccc1O	–	23.1µM	–	16.4µM	–
CCCCn1c(SCC(=O)Nc2ccccc2C(F)(F)F)nc2ccsc2c1=O	–	–	–	–	–
FC(F)(F)c1cnc(Sc2ncn[nH]2)c(Cl)c1	–	–	–	–	–
CN1C[C@@H]2[C@@H]3C(=O)N(C)C(=O)[C@@H]3[C@](C)(C1=O)N2C(=O)c1ccc(C(F)(F)F)cc1	–	–	–	–	–
COc1cc(CNC(=O)c2cc(-c3cc(OC)ccc3Cl)n[nH]2)cc(OC)c1	–	–	–	?	–
CCOC(=O)c1ccc(N2CCN(C(C)=O)CC2)c(NC(=O)c2cccnc2)c1	–	–	–	–	–
ClCC1NCC(c2ccccc2Cl)c2c1[nH]c1ccccc21 (centres undefined)	–	–	–	–	–
CN(CC(=O)Nc1ccccc1N1CCOCC1)S(=O)(=O)c1ccc(F)cc1	–	18.4µM	–	18.4µM	–
CC(C)N1CCc2c(sc(NC(=O)c3ccc(S(=O)(=O)N4CCCCC4C)cc3)c2C(N)=O)C1 (centres undefined)	–	?	–	?	?
COC(=O)[C@@H]1CCCN1Cc1ccc2c(c1)CN(Cc1cc(OC)c3c(c1)OCO3)CCO2	·	?	·	–[9.04 µM]	·
O=C(C[C@@H]1C/C=C\C[C@H](NC(=O)OCC2c3ccccc3-c3ccccc32)C(=O)OC[C@H]2CCCN2C1=O)N[C@@H](CO)Cc1ccccc1	–	4.6µM	–	4.6µM	–
COCCCNC(=S)Nc1ccc(CC(=O)O)cc1	–	–	–	–	–
CC(C)CNC(=O)N1[C@H](c2cccs2)[C@@H](C)C(=O)[C@@H](C)[C@@H]1c1cccs1	·	?	·	18µM	·
Oc1ccc(Cl)cc1C(C#Cc1ccccc1)N1CCOCC1 (centres undefined)	–	–	?	–	–
COc1cc2c(cc1OC)CN(C(=O)CSC1=NCCS1)CC2	–	21µM	–	?	–
CCOC(=O)c1c(NC(C)=O)c2c3c(sc2n1Cc1nc(-c2ccccc2C)oc1C)CCCC3	·	–	·	–	·
COc1cc(/C=N/Nc2ccc(S(N)(=O)=O)cc2[N+](=O)[O-])cc(OC)c1O	–	–	–	–	–
CCCCCCCCCCCCCCCC(=O)NC(C)C	·	–	·	–	·
SMILES	HT1080NT lethal	DT40 TDP1 no CPT	IL-1B inflam inh	TDP1 cell CPT	HT1080 IDH1KD tx
CN(C)CCCNC(=S)N1CCC(C(=O)c2ccc(Cl)cc2)CC1	–	16µM	–	23µM	–
Cc1cc(C)c(C(=O)N2CCCC(N3CCN(c4ccc(F)cc4)CC3)C2)o1 (centres undefined)	–	16µM	–	?	–
CCCN(CC(=O)Nc1ccc(C(N)=O)cc1)CC(=O)Nc1ccc(F)c(F)c1F	–	–	–	–	–
CCOc1cc(N2CCOCC2)c(OCC)cc1NC(=O)c1ccc(OC)cc1	–	7.3µM	–	6.5µM	–
Cc1nn(Cc2ccccc2)c2c1C(c1cccnc1)C(C#N)=C(N)O2 (centres undefined)	–	?	–	?	–
CCCN1CCN(CCCNC(=O)c2ccc3c(=O)n(CCc4ccccc4)c(=O)[nH]c3c2)CC1	–	?	–	?	–
COc1ccccc1NC(=O)C1=C(C)Nc2nc(SCc3ccccc3Cl)nn2C1c1ccncc1 (centres undefined)	·	–	·	–	·
Cc1ccc(Cn2nnc3c(=O)n(CC(=O)N4CCN(c5ccccc5)CC4)cnc32)cc1	–	?	?	21µM	–
CC1Oc2ccc(C#N)cc2N(Cc2ccccc2OC(F)(F)F)C1=O (centres undefined)	–	–	–	–	–
O=C(NCCN1CCNC1=O)c1ccc2sc([C@H]3C[C@H](O)[C@@H](CO)O3)nc2c1	–	–	-86	–	–
CC(C)(C)NNC(=S)Nc1cccc(F)c1	2.91µM	14.6µM	·	?	5.8µM
COc1ccc(N2CCC(CNC(=S)Nc3c(C)cc(C)cc3C)C2)cc1 (centres undefined)	–	?	–	?	–
CC(C)=C1SC(N2CCN(c3cccc(C(F)(F)F)c3)CC2)=NC1=O	–	?	–	?	–
Cc1cc(=O)oc(C)c1C(=O)Nc1c(C)n(C)n(-c2ccccc2)c1=O	–	–	–	–	–
COc1cc(C(O)c2nc(-c3ccccc3)cs2)ccc1F (centres undefined)	?	6.5µM	–	7.3µM	–
COc1cccc(OCc2ccc(Cl)cc2)c1C#N	–	18µM	–	?	–
Cc1nc(Cc2nnc(SCC(=O)N3c4ccccc4NC(=O)C3(C)C)o2)cs1	–	16µM	–	–	–
CCOc1ccc(NC(=O)c2ccc(NC(=O)N3CCSc4ncccc43)cc2)cc1	·	–	·	–	·
COc1cccc(CNS(=O)(=O)c2ccc(S(=O)(=O)N3CCCC3)cc2)c1	–	–	–	–	–
N#Cc1ccc(CN2CC3(CCN(C(=O)c4ccco4)CC3)C2)cc1	·	–	·	–	·
CC(C)COc1ccc(C(=O)Nc2ccc(N3CCOCC3)cc2N2CCOCC2)cc1	–	16µM	–	18µM	–
COc1ccc(CN2CCC2(C)C(=O)Nc2cnc3ccccc3c2)c2ccccc12 (centres undefined)	?	?	–	?	?
Cc1sc2ncnc(NCC(C)(C)N3CCOCC3)c2c1C	–	1.5µM	?	2.1µM	–[9.24 µM]
O=C(/C=C/c1ccccc1Cl)NC1CCCCC1	–	?	?	–	–
COc1ccccc1-c1nnc(SCC(=O)Nc2ccc(Cl)cc2Cl)o1	–	–	–	–	–
O=S(=O)(c1ccc(Oc2ccc3c(c2)OCO3)c(S(=O)(=O)N2CCOCC2)c1)N1CCOCC1	·	11µM	·	0.89µM	·
COc1ccc(OC)c2c(/C=C/c3ccc(N(C)C)cc3)ccnc12	·	6.31µM	·	10µM	·
COc1ccc(NCc2ccc(OC)c(Cn3ccnc3)c2)c(OC)c1	–	?	-69.0	–	–
CCOC(=O)c1c(C)[nH]c(C(=O)N2CCN(c3ccc(OC)cc3)CC2)c1C	–	?	–	–	–
Cc1ccc(NC(=O)COC(=O)CC2SC(N3CCCC3)=NC2=O)cc1 (centres undefined)	–	–	–	–	–
